Screens (PubChem)
Most compounds without a hit are left out; they make up all but 6.5% or so of the library.
Vaccinia Venus = inhibitors of vaccinia virus (Venus reporter) | hit rate 0.46% among 330,000 | Vaccinia virus Venus reporter expression, fluorescence | Potency, µM (series often up to 36.5 µM), hits mostly inhibitors; calls by dose curve; tested in A549 cells; also: nearly all actives have a fitted effect of over 30% in size
MARV entry inh = blocks Marburg virus binding to or entry into cells. Marburg virus pseudotyped entry inhibition, cell reporter. Potency, µM (doses to about 37.8 µM), usual class: inhibitors. hit rate 1.8% among 300,000; calls by dose curve; tested in HEK293 cells
HCMV antiviral = blocks human cytomegalovirus replication; HFF cells, HCMV-luciferase reporter, 72 h; active compounds read low; AID 1259415; hit rate 4.5% among 410,000; activity change, negative = inhibition, % at 57.5 µM; in the data active = activity change below about -60%; inconclusive = no clear call, values can overlap the other calls; inactive = above about -39%
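Human foreskin fibroblasts infected with luciferase-reporter HCMV at MOI 1 PFU/cell, compounds at two doses. Luciferase measured 72 h post infection; normalized to buffer-only basal and Salinomycin (10uM) controls.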
FMDV antiviral = blocks foot and mouth disease virus | FMDV antiviral cell-based qHTS | Potency, µM (series often up to 57.9 µM), hits mostly inhibitors | hit rate 1.2% among 410,000; calls by dose curve; tested in HEK293T cells; also: read-out not given here; nearly all actives have a fitted effect of over 45% in size
Vaccinia mCherry = inhibitors of vaccinia virus infection (mCherry reporter signal); Vaccinia virus mCherry reporter infection, fluorescence; Potency, µM (series often up to 36.5 µM), usual class: inhibitors; hit rate 0.63% among 310,000; AID 720579; calls by dose curve; tested in A549 cells; also: nearly all actives have a fitted effect of over 35% in size
LASV entry inh = inhibitors of Lassa virus binding or cell entry | Lassa virus pseudotype entry inhibition, cell reporter | Potency, µM (titrated, usually from 37.9 µM), usual class: inhibitors | hit rate 1.2% among 300,000 | AID 540256; calls by dose curve; tested in HEK293 cells; also: nearly all actives have a fitted effect of over 50% in size
Numbers stand for hits; 0 = inactive; ? = inconclusive; - = not tested or not shown; ! = not active in a repeat; [ ] = another dose, or the depositor's remark.

SMILES	Vaccinia Venus	MARV entry inh	HCMV antiviral	FMDV antiviral	Vaccinia mCherry	LASV entry inh
Cc1cccc(C(=O)Nc2cccc(C(=O)N/N=C/c3ccncc3)c2)c1	-	0	0	0	-	0
NS(=O)(=O)c1ccc(NC(=O)CN2CCN(c3ccc(F)cc3)CC2)cc1	0	-	0	0	0	0
Cc1ccccc1C(=O)Nc1cccc(-c2nnc(SCC(=O)NCc3ccco3)n2C)c1	0	-	-	-	0	-
NS(=O)(=O)c1ccc(CCNC(=O)c2ccc(Cl)s2)cc1	-	-	0	0	-	-
COC(=O)CCCC(=O)N1CCOCCN(C(=O)CCCC(=O)OC)CCOCC1	0	0	-101.4	0	-	0
CCCn1c(=O)c2sccc2n2c(CCCC(=O)NC3CCC(C)CC3)nnc12 (configuration not stated)	0	-	0	0	0	0
NC(=NCc1ccc(Cl)c(Cl)c1)NC(=O)c1nc(Cl)c(N)nc1N	-	2.51µM	-	-	-	-
C#CCOCCOCCOCCNc1nc(N2CCN(C(=O)CCCCCCCCCCNC(=O)[C@@H](CCSC)n3cc(CCO)nn3)CC2)nc(N2CCN(C(=O)CCCCCCCCCCNC(=O)[C@H]([C@@H](C)CC)n3cc(CCCCCN)nn3)CC2)n1	10µM	-	-	?	0	-
COC(=O)Oc1ccc(/C=C/C(=O)OC(C)C)cc1OC(=O)OC	0	?	0	0	?	0
O=C(C[n+]1ccccc1)N/N=C/c1cc(Br)ccc1F	0	0	-99	0	0	0
Cn1c(N)c(C(=O)COC(=O)c2ccccc2C(=O)c2ccc(Cl)c([N+](=O)[O-])c2)c(=O)n(C)c1=O	?	11.2µM	-	?	?	?
CC(C)(C)NC(=O)C(c1ccc(-c2ccccc2)cc1)N(C[C@H]1CC[C@@H]([C@@H]2CC[C@H](CO)O2)O1)C(=O)c1ccc(C(C)(C)C)cc1 (some centres not stated)	?	-	-101	0	0	-
Clc1ccccc1-c1ccc2ncnc(NC3CCNCC3)c2c1	-	-	-	0	-	-
Cc1ccc(S(=O)(=O)N(C)c2ccc(OCC(=O)Nc3nc(-c4ccccc4)cs3)cc2)cc1	0	?	0	0	0	?
Cc1cc(C)cc(OCC(=O)Nc2ccc(Cl)c(-c3nc4ncccc4o3)c2)c1	0	0	?	0	0	0
COCCn1c(C)cc(C(=O)COc2nc3ccccc3nc2C)c1C	?	?	-85.5	0	0	0
CCc1ccc(NC(=O)c2ccc3c(c2)N(Cc2ccc(C)cc2)CCS3)cc1	0	0	0	0	0	0
COc1ccc2oc(C(=O)OCC(=O)c3ccc4c(c3)OCCO4)c(C)c2c1	0	?	0	?	0	16µM
COc1cc(Cl)c(C)cc1NC(=O)CSc1nc2c(c(=O)[nH]1)CCCC2	0	0	0	0	0	0
Cc1ccc(NC(=O)Cn2c3ccc(F)cc3c3nc4n(c(=O)c32)CCS4)cc1F	0	?	-72	0	0	?
CCN(CCCn1c(SCC#N)nc2ccccc2c1=O)c1ccccc1	-	9.2µM	0	?	-	?
COc1cccc(OC)c1Nc1nc(C)nc2c1nnn2Cc1ccccc1Cl	0	0	0	0	0	0
CC(=O)c1ccc(N2CCN(c3ncnc4c3nc3n4CCCC3)CC2)cc1	?	-	-86	18µM	0	0
COc1ccccc1NC(=O)c1cc(S(=O)(=O)NCCC2=CCCCC2)ccc1F	0	-	0	0	0	0
COc1cccc(CNC(=S)NC2CCCC2)c1	0	0	-61	0	0	0
SMILES	Vaccinia Venus	MARV entry inh	HCMV antiviral	FMDV antiviral	Vaccinia mCherry	LASV entry inh
Oc1ccccc1-c1cc(-c2ccccc2Cl)[nH]n1	?	0	0	0	?	10µM
C[C@@H]1COc2cccc(N3CCCC3)c2S(=O)(=O)N1	-	-	0	-	-	?
Cc1cc(C)n(Cc2ccc(NC(=O)c3nn(C)cc3[N+](=O)[O-])cc2)n1	0	0	-101	0	?	0
COc1ccccc1C(=O)N1CCOc2ccc(C(C)(O)CCn3cccn3)cc2C1 (configuration not stated)	0	-	-	0	0	-
COc1ccc(OC)c(C2=Nn3c(nnc3-c3cc(OC)c(OC)c(OC)c3)SC2)c1	?	?	0	0	0	0
CCOC(=O)c1csc(NC(=O)c2ccccc2)n1	0	-	0	0	0	-
C[C@@H]1CC2=CCCC2[C@]2(O1)C(=O)N(Cc1ccc(Br)cc1)c1cccc(Br)c12 (some centres not stated)	-	0	-	-	-	?
C=C(C)CO[C@H]1C=C[C@@H](c2ccccc2)O[C@H]1CO	-	0	-	-	-	-
COC(=O)C1=C(CS(=O)(=O)c2ccc(C)cc2C)NC(=O)NC1c1ccc(C)cc1 (configuration not stated)	0	0	0	0	0	0
N#C/C(=N/Nc1ccc([N+](=O)[O-])cc1)C(=N)N1CCCCC1	0	0	0	0	0	?
COc1ccccc1CNC(=O)Cn1c(=O)oc2cc(S(=O)(=O)N3CCCC3)ccc21	0	0	-60.6!	0	0	0
Cc1ccc(NC(=O)Cn2c(=O)oc3cc(S(=O)(=O)N4CCC(C)CC4)ccc32)cc1Cl	?	0	?	0	?	0
Nc1nc(N)c2c(OCc3ccc(C(F)(F)F)cc3)cccc2n1	10µM	-	-	-	10µM	-
O=C(Nc1ccc([N+](=O)[O-])cc1O)Nc1ccccc1Br	-	-	-	0	-	-
O=[N+]([O-])c1cc(S(=O)(=O)C(F)(F)F)ccc1Sc1nc2ccccc2s1	0	?	0	?	-	?
COc1ccc(OC)c(S(=O)(=O)CC(=O)c2cc3ccccc3oc2=O)c1	-	-	0	-	-	-
Cc1cccn2c(=O)c(/C=C(\C#N)C(=O)NC3CCS(=O)(=O)C3)c(N3CCC(C)CC3)nc12 (configuration not stated)	0	0	0	0	0	0
Cc1ccc(C(=O)N2CCN(C34CC5CC(CC(C5)C3)C4)CC2)o1	-	-	-82.5	0	-	-
Cc1cc(C)n(S(=O)(=O)/C=C/c2ccccc2)n1	-	5.2µM	-67	0	-	?
COc1cccc(CSc2nc3ccccc3cc2C=O)c1	?	?	-100	0	-	?
CCn1c(N)[n+](CC(=O)Nc2ccc(SC(F)F)cc2)c2ccccc21	0	4.5µM	?	0	?	?
CN[C@H](CC(C)C)C(=O)N[C@H]1C(=O)N[C@@H](CC(N)=O)C(=O)N[C@@H]2C(=O)N[C@H]3C(=O)N[C@H](C(=O)N[C@H](C(=O)O)c4cc(O)cc(O)c4-c4cc3ccc4O)[C@H](O)c3ccc(c(Cl)c3)Oc3cc2cc(c3O[C@@H]2O[C@H](CO)[C@@H](O)[C@H](O)[C@@H]2O[C@H]2C[C@](C)(N)[C@H](O)[C@H](C)O2)Oc2ccc(cc2Cl)[C@H]1O	-	0	-	-	-	0
O=C(COC(=O)c1c2c(nc3ccccc13)CCN(Cc1ccccc1)C2)Nc1c(F)cccc1F	0	?	-96.3	0	?	?
CSc1ccc(/C=C2\C=Cc3ccc([N+](=O)[O-])cc32)cc1	0	-	-	-	0	-
COCCSc1nnc(NC(=O)CCS(=O)(=O)c2ccccc2)s1	0	11.2µM	0	0	?	0
SMILES	Vaccinia Venus	MARV entry inh	HCMV antiviral	FMDV antiviral	Vaccinia mCherry	LASV entry inh
COc1ccccc1/C=N/NC(=Nc1ccc(C)cc1)c1nc2ccccc2s1	-	0	-	-	-	-
CC(C)OCCCN1C(=O)c2[nH]nc(-c3ccccc3O)c2C1c1ccc(OCc2ccccc2)cc1 (configuration not stated)	?	?	-98	0	?	?
CCOc1ccc(NC(=O)CCCn2c(C)c3cnn(-c4ccccc4)c(=O)c3c2C)cc1	0	0	0	0	0	0
C[C@@]12C(=O)OC(=O)[C@@]1(C)[C@H]1CC[C@@H]2O1	-	3.3µM	-	-	-	-
CN(C)c1ccc(/C=N\NC(=O)c2csnn2)cc1	0	14µM	0	0	0	?
COc1cccc(CC(=O)Nc2c(C(=O)N3CCN(c4ccccc4)CC3)oc3ccccc23)c1	0	0	0	0	0	0
Cc1ccc(CNc2c(C)c(C)nc3nncn23)cc1	0	?	0	?	?	0
O=c1c2ccccc2nc(/C=C/c2cccnc2)n1Cc1ccccc1	0	?	-97.6	0	0	?
CCOC(=O)c1c(C)nc2sc(C(=O)Nc3ccc(C(C)=O)cc3)c(N)c2c1-c1ccc(OC)cc1	?	2.82µM	0	?	-	?
O=c1cc(-c2ccccc2)[nH]c2nc3ccccc3n12	-	5.8µM	0	0	-	?
O=C1CN=C(c2cccc(Br)c2)c2cc(Br)ccc2N1	0	7.94µM	0	0	0	?
